# Results reported in the supplement of paper PMC3334620.
# In all, about 33,000 sequences were measured (“E-score (-0.5 to 0.5)”: median about -0.016, highest 2% from about 0.31 on). Shown is part of a subset that was picked to be rich in the highest values.
# Molecular target: Cst6 (UniProt P40535)
# Experiment: PBM E-score (8-mer binding enrichment) (E-score (-0.5 to 0.5)); higher = stronger / more preferred TF binding
# Conditions: protein concentration: 200 nM; construct: GST-DNA-binding domain
# Method in brief: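 E-scores (a modified Wilcoxon-Mann-Whitney statistic) were assigned by the Universal PBM Analysis Suite to every ungapped eight-base word pooled with its reverse complement. The input came from universal all-10-mer Agilent arrays made double-stranded by primer extension and probed with GST-tagged yeast transcription factors at about 100-200 nM. Fluorescent anti-GST detected bound protein, and masliner normalised the scans.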
# Chain of UniProt P40535 (P40535 whole entry): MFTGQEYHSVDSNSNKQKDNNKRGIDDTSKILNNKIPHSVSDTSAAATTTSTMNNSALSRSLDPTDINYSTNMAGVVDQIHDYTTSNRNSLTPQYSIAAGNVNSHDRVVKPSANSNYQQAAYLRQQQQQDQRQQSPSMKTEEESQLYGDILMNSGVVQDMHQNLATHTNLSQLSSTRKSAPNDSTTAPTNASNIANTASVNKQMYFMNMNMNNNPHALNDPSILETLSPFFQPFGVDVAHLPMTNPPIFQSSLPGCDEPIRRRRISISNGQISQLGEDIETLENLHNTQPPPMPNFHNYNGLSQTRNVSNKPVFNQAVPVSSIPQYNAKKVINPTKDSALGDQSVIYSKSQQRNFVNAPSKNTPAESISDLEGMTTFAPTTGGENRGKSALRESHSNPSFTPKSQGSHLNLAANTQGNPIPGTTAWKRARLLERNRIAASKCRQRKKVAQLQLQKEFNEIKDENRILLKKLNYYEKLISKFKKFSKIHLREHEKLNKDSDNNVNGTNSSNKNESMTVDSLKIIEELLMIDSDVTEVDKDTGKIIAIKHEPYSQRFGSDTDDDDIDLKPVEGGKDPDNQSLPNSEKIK
row,Sequence,PBM E-score
1,CACGTTAC,0.143
2,AGTTGCGA,0.0793
3,AGTCAATA,0.0835
4,GCACTAAC,-0.119
5,CCACACTA,0.149
6,AGGTTGAC,0.0459
7,AGCCGGCT,-0.193
8,ATGTCAAC,0.251
9,AATTAATG,0.174
10,CCTTGACC,-0.19
11,GGAATGAC,0.255
12,TAGTGACA,0.338
13,ATGCATCG,-0.00649
14,CTCCTCAG,-0.231
15,AATTAATT,0.311
16,TACCAGAA,0.0986
17,AATAAGAG,0.055
18,GACGCGGC,0.318
19,ACGACAGA,-0.00441
20,AACGGCAT,0.346
21,AGTGCGGC,0.173
22,TGACGCAA,0.489
23,CTATATAC,0.338
24,CCTGGATC,-0.334
25,AAATAATA,0.287

row,Sequence,PBM E-score
1,CATCAAGG,-0.0962
2,GGGGTGAC,0.284
3,CATCATCA,0.409
4,AATGACAC,0.273
5,GATCATCC,-0.0712
6,AATAATTC,0.205
7,AATTGCCC,-0.055
8,CATTAGCG,-0.0563
9,GACGCATA,0.315
10,GATTAATA,0.261
11,ATGCGGCC,0.0608
12,GGTCACCA,-0.148
13,CAAGACCC,-0.197
14,CCATGACC,0.0749
15,AGGTATTC,0.0784
16,ACCTGCTA,-0.0708
17,ATGGGTCC,-0.242
18,AGTGATGG,0.0422
19,GTCAAGCA,-0.29
20,AACTCTGT,0.0458
21,AACGCGGC,0.261
22,AGTAATAC,-0.0264
23,CTGCTCCC,-0.174
24,TACGTCCA,0.0953
25,CGAACTAG,0.0382

row,Sequence,PBM E-score
1,CCTCACAG,-0.0712
2,TATTTAAA,0.308
3,AGTCACCC,0.117
4,AACCCACC,0.0456
5,AAAGATCT,-0.0274
6,CCGCGTCA,0.34
7,AAGCGTGA,0.141
8,TAATGAAA,0.261
9,GCGGTGAC,0.345
10,CTTCCTGA,0.112
11,AATTAATC,0.197
12,AACATCAG,0.183
13,CGTGACCA,-0.0809
14,AAGAACAC,0.167
15,ACGCAATG,0.24
16,AACGTCAA,0.401
17,ACGTACCG,0.0475
18,ATGGAGCA,0.0798
19,GCTAGTAA,0.0344
20,CAGTGCAA,0.0823
21,GCACTGCC,0.0838
22,TTATTAAA,0.264
23,TCCATAAA,0.123
24,TGACGACA,0.476
25,ACGATGAT,0.206

row,Sequence,PBM E-score
1,CCTCACTC,0.0262
2,AGCGGCAT,0.273
3,TATCGTCA,0.397
4,ATGACTCC,0.0246
5,AGAAATCG,-0.0866
6,CCTCACGC,0.22
7,CGTGCGGC,0.321
8,AGCCGACC,-0.292
9,GCCGTAAA,0.243
10,GCGTAATA,0.296
11,CGGTCCTC,-0.133
12,CCGCGCGG,0.382
13,ACTCGCCA,-0.037
14,CTCATCGC,-0.0477
15,ATGATATA,0.31
16,TGTCATAA,0.323
17,ATTTTTAA,0.293
18,AAGACGTC,0.28
19,GTTACGGA,0.11
20,GACATGAC,0.275
21,ATGCCTCC,-0.0323
22,ACATATTA,0.312
23,CTCACTCA,0.0247
24,ATGACACC,0.228
25,CACTGACC,-0.133

row,Sequence,PBM E-score
1,CAATATTA,0.215
2,GAGTTTGC,-0.0936
3,GAGTTGGA,-0.0506
4,ATGATGTG,0.333
5,AGCATGCA,-0.103
6,TAACCCTA,-0.197
7,ATCAGTGA,0.136
8,GGTACACC,-0.287
9,CAGACGCA,-0.0613
10,ACGTCACG,0.49
11,CAAAAAAG,0.254
12,CATGCCCC,-0.109
13,ACTCCGAA,-0.169
14,TAACAAAA,0.353
15,ATAAATTG,0.258
16,CTCTCGCC,-0.249
17,ATGCGGCG,0.343
18,ACTTAGCA,-0.0634
19,ACGTAATG,0.476
20,CCCAGTAC,-0.202
21,CGACATCG,-0.122
22,GCATGACA,0.288
23,ACTTTGAA,0.0348
24,ATTGCTCA,0.192
25,ACACGGCA,0.282

row,Sequence,PBM E-score
1,GTGACGGA,0.352
2,ACCTCTCA,-0.0889
3,ATCAGTTC,-0.0191
4,CTTACGCC,0.193
5,ATTACCTG,0.14
6,AGCTCCGA,-0.145
7,ATCATGCA,0.109
8,AATTACGC,0.331
9,GCGACGTA,0.219
10,ACACTCCC,-0.177
11,CTGATGAA,0.0772
12,GCAATGAC,0.3
13,CGCCGTGA,0.221
14,GTATAATA,0.288
15,ATGACATG,0.351
16,ATGATGAG,0.232
17,ATCATTGG,0.194
18,CTCCCTGC,-0.218
19,ACGGCAAT,0.329
20,CTTCACAA,-0.0895
21,CAGGCCAA,-0.178
22,ATATTAAA,0.355
23,TCTAACCA,0.057
24,CTAATATA,0.302
25,AGACATCA,0.0931

row,Sequence,PBM E-score
1,GACATTTA,0.115
2,ATAATATA,0.358
3,AGGGCATC,-0.0843
4,CACGGCAG,0.142
5,AATATGTC,0.319
6,CATACGGC,0.321
7,AAGGTAAT,0.129
8,GGACGGGA,-0.285
9,CTTCTTAC,-0.0252
10,CATCATAA,0.291
11,AATCCATA,0.0862
12,ATTCGATG,0.105
13,TGAAATCA,0.322
14,CATTTAAA,0.279
15,ACGTCACT,0.495
16,TCGCCAGA,-0.0255
17,TCATGACA,0.392
18,AGTGACCC,-0.164
19,CTCGAAAC,0.0781
20,CGGTCATC,0.085
21,CAGACGTC,0.113
22,CATGAAAG,0.082
23,GGCCCTGA,-0.208
24,AACAGGCA,-0.0324
25,ATCATTTC,0.246

row,Sequence,PBM E-score
1,ATTCGTCA,0.423
2,AAGACGCG,-0.111
3,CCGGTGAG,-0.116
4,AACGCCGG,-0.138
5,CATTGCCC,-0.241
6,ACATCACG,0.303
7,CATAGTAA,0.313
8,AAATCCTA,0.0429
9,ATTACATC,0.433
10,AGTGGGTG,0.0423
11,CGTAAAGA,0.167
12,GTTGCCGA,0.0213
13,TATATAAA,0.298
14,ATCAAGTC,0.0221
15,AGCTGACG,0.359
16,AAGATGAG,-0.0416
17,CCAATGAC,0.314
18,AATCAGAA,0.00689
19,CGAACGAG,-0.108
20,TCGGAAAA,0.113
21,CAAAAATG,0.133
22,CGTTTAAG,0.0111
23,TTACGGAA,0.178
24,ATGCCGTA,0.372
25,ACCTATTA,0.0751

row,Sequence,PBM E-score
1,CAACACCC,-0.142
2,GTGTCAGA,-0.0004
3,CATGACGA,0.438
4,CCTTACCC,-0.0626
5,CAACAGCC,0.153
6,GAGCAAAA,0.0129
7,CATCGCCA,0.0609
8,ACATCAGG,0.163
9,AGCCTGAA,-0.0532
10,GCGCGCGA,0.0433
11,CATAATTC,0.203
12,CAGTGACA,0.248
13,GTGAGTTA,0.0284
14,CCCCATTA,-0.257
15,TGAGCTCA,0.374
16,CGCGTCAA,0.211
17,CCGCTTGA,0.0541
18,CGATACTA,0.1
19,CGTAATCA,0.427
20,AACATCAC,0.295
21,ACTCATTG,-0.129
22,CAACGTTG,0.31
23,GTCACTCA,0.315
24,CGAATGAC,0.348
25,CATATAAA,0.236

row,Sequence,PBM E-score
1,CGACGGGC,0.0567
2,ATTGGCCC,-0.36
3,ATCAAGGA,-0.0436
4,AGCAGCTC,-0.28
5,ATCCCGAA,0.00888
6,CAGCCAAA,0.0814
7,GGTCATAA,0.213
8,ACATCCCC,-0.119
9,CCTACGTA,0.297
10,GCGTAAGC,0.0902
11,CATTTCAA,0.222
12,CTTCATAA,0.182
13,AAATTAGC,0.153
14,GCGATGAA,0.0225
15,ATTGATTG,0.237
16,CTTACTGA,-0.0696
17,CGGATGAC,0.321
18,CCTAAGCA,-0.0807
19,CTGTCACC,0.0496
20,CACGTCAA,0.366
21,CAAACTCA,0.0635
22,GTTGGGAA,-0.0904
23,GGTACGTA,0.136
24,GTCTGGGA,-0.281
25,CAAATTAA,0.224

row,Sequence,PBM E-score
1,ACTGCAGA,-0.0111
2,ACGTCATG,0.495
3,CTTTAGGA,-0.0677
4,AATTATTA,0.321
5,AGGACAAC,0.0452
6,ATTGATGA,0.296
7,CCGAGGCG,0.0158
8,CCTCATAG,0.0666
9,CACGTACC,-0.0025
10,AGATTGAG,0.228
11,CTAACTAG,0.0585
12,ACGGCTCC,0.256
13,GTAATGGA,0.353
14,CCCGTTCC,-0.132
15,AGAAAATG,0.0622
16,GAGGTGAC,0.407
17,GAAAAGAC,0.222
18,GACGTGAA,0.142
19,GCATTGTA,0.047
20,CACCTCGA,0.119
21,TATAGGCA,-0.112
22,ACTCGTCT,-0.018
23,AACATCAT,0.378
24,CAAGGCTC,-0.227
25,CTCATTTA,0.141

row,Sequence,PBM E-score
1,ATATCAGC,-0.0588
2,ACGTCGAT,0.316
3,ATGTGGGC,-0.068
4,CCATCATC,0.146
5,ATTTGTGA,0.146
6,ACGGCGAC,0.217
7,AGTCATAA,0.217
8,CCCACGGG,-0.214
9,ATTACACC,0.089
10,AAGTCACG,0.0378
11,AGGAGCTG,-0.256
12,ACACCACG,-0.0337
13,AAAAGTGG,0.112
14,CGGCTAGA,-0.038
15,ATACGTAG,0.186
16,CACAGTGC,-0.024
17,CCCTGAGA,-0.247
18,CATTCCCG,0.0388
19,AAGGCACT,-0.0255
20,ACGGCATG,0.126
21,GCCGCCGA,0.0801
22,GTCATCAC,0.409
23,CATTTTAC,0.273
24,CGGGCGTC,-0.0942
25,ACCCATGG,-0.144

row,Sequence,PBM E-score
1,CTACCCCA,-0.16
2,GAACGGCA,0.352
3,AATGAAAA,0.236
4,CGATGACG,0.48
5,AGATGATG,0.346
6,ACTAAGAG,-0.0881
7,GAAATGAC,0.32
8,AGGACGTA,-0.126
9,CGATTACC,-0.107
10,GCACGGCA,0.353
11,AGGGACGA,0.0201
12,GATAGCGC,-0.152
13,CTTGAAAA,0.216
14,CTCATCGA,-0.0055
15,AATTACAT,0.318
16,ATGTAATG,0.394
17,AATTAAAA,0.187
18,GCGACGGA,-0.224
19,CTAATTTC,0.128
20,CATGATAC,0.251
21,GAACGGCC,-0.183
22,CATCTATA,0.162
23,ACCCACGT,0.0287
24,GTAAATAA,0.176
25,GAGGGCTA,-0.27

row,Sequence,PBM E-score
1,TACGTACA,0.336
2,ACTTGCGC,-0.0133
3,GTTACGTA,0.46
4,AGCCGTGC,0.24
5,ACTACGTA,0.343
6,GCACGGCC,0.23
7,ACGTCAAG,0.373
8,CAGTTTTA,0.00126
9,TCAGCGCA,-0.176
10,AGATCACT,0.181
11,ATAGAAGG,-0.208
12,CCACTTCA,-0.197
13,CAAGTCTC,-0.247
14,AACTGCCG,0.114
15,ACGCCCGT,-0.0034
16,CCTTCTCG,-0.264
17,CCGTCACG,0.176
18,CAAACTTC,0.177
19,GCGGCACA,0.176
